Among the data in PubChem BioAssay (NCATS) are Potency values, retold here.

Holding throughout (test): qHTS profiling for inhibitors of Plasmodium falciparum proliferation (AID 504749); note: nearly all actives have a fitted effect of over 60% in size
Settings in all cases: P. falciparum in erythrocytes, SYBR Green DNA, 72 h; series mostly up to 28.7 µM
(In general: Quantitative high-throughput screening tests each substance at several concentrations.)

In one assay the test system is CP192. In short, it runs like this: (§1)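 P. falciparum-infected erythrocytes (0.3% parasitemia, 2.5% hematocrit) incubated with compound 72 h at 37 C, 5% CO2. Parasite DNA detected by SYBR Green after lysis, overnight at room temperature; normalised to 0.29 uM artemisinin and DMSO.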
In a further assay the test system is CP194. Summed up:
as §1

A further assay relates to CP201. In short, it runs like this:
as §1

A further assay has as its system CP203. In short, it runs like this:
as §1

The subject of the next assay is CP211. Summed up:
as §1

For the next assay, the system named is CP215. Summed up: as §1
The subject of another assay is CP217. In short, it runs like this: as §1
For the next assay, the system named is CP237. Summed up:
as §1

The next assay has as its system CP238. In short, it runs like this: as §1
Another assay concerns CP247. In short, it runs like this: as §1

Results filed as inconclusive are left out. Calls of active or inactive are those of the source. Calls come from the whole dose curve; as a rule, active = well fitted inhibition curve with a large enough effect; inconclusive = small, poorly fitted or top-dose-only effect; inactive = flat fitted curve, though single readings scatter.
Potency is the fitted concentration of half-maximal effect.

`Cc1cnc(C(=O)NCCc2ccc(S(=O)(=O)NC(=O)NC3CCCCC3)cc2)cn1`: the Potency result in the assay with CP192, in the assay with CP194, in the assay with CP201, with CP203, with CP211 and in the assay with CP215 was “inactive” in each case. The Potency result in the assay with CP217, in the assay on CP237, with CP238 and with CP247 was “inactive” throughout.
On to `Cn1c(=O)c2[nH]cnc2n(C)c1=O`, for which the Potency result in the assay with CP192, with CP194, in the assay with CP201, with CP203, with CP211 and in the assay with CP215 was “inactive” in each case. The Potency result in the assay with CP217, with CP237, in the assay on CP238 and in the assay on CP247 was “inactive” each time.
For `CC[N+](CC)(CC)CCOc1cccc(OCC[N+](CC)(CC)CC)c1OCC[N+](CC)(CC)CC`, the Potency result with CP192, in the assay on CP194, with CP201, in the assay on CP203, in the assay with CP211 and with CP215 was “inactive” in each case. Also, the Potency result in the assay on CP217, with CP237, in the assay with CP238 and with CP247 was “inactive” each time.
`Clc1ccccc1C(c1ccccc1)(c1ccccc1)n1ccnc1`: the Potency is 1.81 µM (active) with CP192; 1.44 µM (active) in the assay with CP194; 4.55 µM (active) in the assay on CP201; 0.721 µM (active) in the assay on CP203; 2.28 µM (active) with CP211; 1.14 µM (active) in the assay on CP215. For the same molecule, the Potency in the assay with CP217 is 0.631 µM (active); in the assay on CP237, 0.398 µM (active); in the assay with CP238, 0.794 µM (active); in the assay with CP247 it was 0.891 µM (active).
For the molecule `O=c1c(-c2ccc(O)cc2)coc2cc(O)cc(O)c12`, the Potency result in the assay with CP192, in the assay with CP194, in the assay with CP201, in the assay with CP203, in the assay with CP211 and with CP215 was “inactive” each time. The Potency entry in the assay with CP217, with CP237, in the assay on CP238 and with CP247 was “inactive” each time.
For `CCOC(=O)C(C)(C)Oc1ccc(Cl)cc1`, the Potency result in the assay on CP192, in the assay with CP194, in the assay with CP201, with CP203, with CP211 and with CP215 was “inactive” in each case. Besides, the Potency result in the assay with CP217, in the assay with CP237, in the assay with CP238 and in the assay on CP247 was “inactive” each time.
Take `CN1CCC(=C2c3ccccc3CC(=O)c3sccc32)CC1`: the Potency entry in the assay on CP192 is “inactive”. The Potency with CP203 is 8.49 µM (active).
With `Cc1ccc(C(=O)Nc2ccc(S(=O)(=O)O)c3cc(S(=O)(=O)O)cc(S(=O)(=O)O)c23)cc1NC(=O)c1cccc(NC(=O)Nc2cccc(C(=O)Nc3cc(C(=O)Nc4ccc(S(=O)(=O)O)c5cc(S(=O)(=O)O)cc(S(=O)(=O)O)c45)ccc3C)c2)c1`, the Potency entry in the assay on CP192, in the assay with CP194, in the assay on CP201, in the assay with CP203, in the assay with CP211 and in the assay on CP215 was “inactive” in each case. In addition, the Potency entry in the assay on CP217, with CP237, in the assay on CP238 and with CP247 was “inactive” throughout.
As for `Clc1ccc2nsnc2c1NC1=NCCN1`, the Potency result in the assay with CP192, in the assay on CP194, in the assay with CP201, in the assay on CP211, with CP215 and with CP217 was “inactive” in each case. Also, the Potency entry in the assay on CP237, in the assay with CP238 and with CP247 was “inactive” in each case.
`COc1ccccc1OCCNCC(O)COc1cccc2[nH]c3ccccc3c12` (centres undefined): the Potency result in the assay on CP192, in the assay with CP201 and with CP211 was “inactive” throughout. In addition, the Potency with CP237 was 12.6 µM (active).
Turning to `Nc1nc2c(ncn2COC(CO)CO)c(=O)[nH]1`, the Potency result with CP192, in the assay on CP194, in the assay with CP201, in the assay on CP203, in the assay with CP211 and in the assay on CP217 was “inactive” in each case. For the same molecule, the Potency entry with CP237, in the assay on CP238 and in the assay on CP247 was “inactive” in each case.
Consider `O=C(Nc1ccc([N+](=O)[O-])cc1Cl)c1cc(Cl)ccc1O`, for which the Potency in the assay on CP203 is 0.478 µM (active); in the assay on CP215 it was 0.536 µM (active); in the assay with CP237, 1.12 µM (active). Moreover, in the assay with CP238, the Potency entry is “inactive”.
As for `CC#C[C@]1(O)CC[C@H]2[C@@H]3CCC4=CC(=O)CCC4=C3[C@@H](c3ccc(N(C)C)cc3)C[C@@]21C`, the Potency in the assay with CP194 was 16.9 µM (active); in the assay with CP201 it was 15.1 µM (active); in the assay on CP203 it was 19 µM (active); in the assay on CP211 it was 13.5 µM (active); in the assay with CP215 it was 12 µM (active); in the assay with CP217, 11.2 µM (active). The Potency is 11.2 µM (active) in the assay on CP237 and 8.91 µM (active) in the assay on CP247.
`Clc1ccc2c(c1)C(N1CCNCC1)=Nc1ccccc1O2`: the Potency result in the assay on CP192, with CP201, in the assay with CP203 and in the assay with CP211 was “inactive” throughout. The Potency with CP237 was 7.08 µM (active).
As to `NC(=O)OCC(COC(N)=O)c1ccccc1`, the Potency entry with CP192, in the assay on CP194, in the assay on CP201, in the assay with CP203, in the assay with CP211 and in the assay with CP215 was “inactive” each time. For the same molecule, the Potency entry with CP217, with CP237, in the assay with CP238 and with CP247 was “inactive” throughout.
`O=C1N(c2ccccc2)c2ccccc2C1(Cc1ccncc1)Cc1ccncc1`: the Potency result with CP192, with CP194, in the assay on CP201, with CP203, with CP211 and in the assay with CP215 was “inactive” throughout. Moreover, the Potency entry in the assay on CP217, in the assay on CP238 and in the assay on CP247 was “inactive” in each case.
Turning to `NC12CC3CC(CC(C3)C1)C2`, the Potency result with CP192, in the assay with CP194, with CP201, with CP203, with CP211 and in the assay with CP215 was “inactive” in each case. Also, the Potency result in the assay on CP217, in the assay on CP238 and with CP247 was “inactive” throughout.
On to `O=C(c1ccc(OCCN2CCCCC2)cc1)c1c(-c2ccc(O)cc2)sc2cc(O)ccc12`, for which the Potency with CP201 is 9.53 µM (active); in the assay with CP203 it was 16.9 µM (active); with CP215 it was 19 µM (active); with CP237, 3.55 µM (active); in the assay with CP247, 7.08 µM (active).
Regarding `CN(C)CCOC(c1ccccc1)c1ccccc1`, the Potency result in the assay on CP192, in the assay with CP201, in the assay on CP215, with CP217 and in the assay with CP247 was “inactive” each time.
`CC[C@@]1(O)C(=O)OCc2c1cc1n(c2=O)Cc2cc3c(CN(C)C)c(O)ccc3nc2-1`: the Potency is 4.78 µM (active) in the assay with CP194; 6.75 µM (active) with CP203; 6.01 µM (active) with CP211; 6.01 µM (active) with CP215; 8.91 µM (active) with CP237.
In the case of `COc1ccc(CCN(C)CCCC(C#N)(c2ccc(OC)c(OC)c2)C(C)C)cc1OC` (centres undefined), the Potency result in the assay on CP192, in the assay with CP201, in the assay with CP217, in the assay on CP238 and with CP247 was “inactive” throughout.
